This note sets out measurements from PubChem BioAssay (NCI).

This is part of a sample that, as a whole, favours compounds with a hit. Of some 83,000 tested, about 20% had one in any assay.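 Cells were grown in 96-well plates and exposed to the test compound at a single concentration for 48 hours; results are reported as percent growth, with values below 10 considered active.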 A number with no mark means an inactive call. Active and inactive are the calls of the source.

Holding throughout (assay): NCI-60 one-dose screen, 48 h (100 = growth as untreated, 0 = no growth, -100 = all killed)
In one experiment the test system is NCI-H23 lung. Particulars: 10 µM unless noted.
The subject of another experiment is NCI-H226 lung. Particulars: 10 µM unless noted.
A further experiment has as its system NCI-H322M lung. As to conditions: 10 µM unless noted.
The test system of the next experiment is HOP-62 NSCLC. Particulars: 10 µM unless noted.
A further experiment deals with NCI-H460 lung. Particulars: 10 µM unless noted.
The next experiment has as its system HOP-92 NSCLC. Particulars: 10 µM.
In another experiment the test system is A549/ATCC NSCLC. Particulars: 10 µM unless noted.
The next experiment concerns 786-0 renal. Particulars: 10 µM unless noted.
A further experiment has as its system COLO 205 colon. As to conditions: 10 µM unless noted.
Another experiment has as its system DU-145 prostate. As to conditions: 10 µM unless noted.
The next experiment concerns K-562 leukemia. Particulars: 10 µM unless noted.
For the next experiment, the system named is MALME-3M melanoma. As to conditions: 10 µM unless noted.
The next experiment has as its system MDA-MB-231 breast. Particulars: 10 µM unless noted.
The next experiment deals with RXF 393 renal. Particulars: 10 µM unless noted.
The test system of a further experiment is SF-268 CNS. As to conditions: 10 µM unless noted.
In another experiment the test system is SF-295 CNS. As to conditions: 10 µM unless noted.
The test system of a further experiment is SF-539 CNS. As to conditions: 10 µM unless noted.
The test system of the next experiment is UACC-257 melanoma. As to conditions: 10 µM unless noted.
In the next experiment the test system is M14 melanoma. As to conditions: 10 µM unless noted.

Consider `Nc1ncc(-c2ccc3ncnc(N4CCc5cc(F)c(Cl)cc54)c3c2)cn1`, for which the growth is 31.7% in the experiment with NCI-H23 lung; 20.7% in the experiment with NCI-H226 lung; 23% with NCI-H322M lung; 19.6% in the experiment with HOP-62 NSCLC; 23% with NCI-H460 lung; -10.9% (active) in the experiment with HOP-92 NSCLC. For the same compound, the growth is 10.4% in the experiment with A549/ATCC NSCLC; 3.19% (active) in the experiment with 786-0 renal; 39.9% in the experiment with COLO 205 colon; 10.8% with DU-145 prostate; 34.6% in the experiment with K-562 leukemia; 33.6% with MALME-3M melanoma. Besides, the growth in the experiment on MDA-MB-231 breast was 0.108% (active); in the experiment with RXF 393 renal, -47.5% (active); in the experiment on SF-268 CNS it was 16.9%; in the experiment on SF-295 CNS, 13.2%; with SF-539 CNS it was 8.74% (active); in the experiment on UACC-257 melanoma, 50.6%. Also, the growth with M14 melanoma was 33.8%.

For the compound `CC(=O)Nc1cccc(Nc2nc(N[C@H](C)c3ccccc3)c3ccccc3n2)c1`, the growth with NCI-H23 lung was 52.3%; in the experiment with NCI-H226 lung it was 82.6%; in the experiment with NCI-H322M lung, 90.3%; in the experiment with HOP-62 NSCLC, 72.6%; in the experiment on NCI-H460 lung it was 41.2%; in the experiment on HOP-92 NSCLC it was 22%. For the same compound, the growth in the experiment on A549/ATCC NSCLC was 40.7%; with 786-0 renal it was 54.9%; with COLO 205 colon, 44.1%; with DU-145 prostate, 65%; in the experiment with K-562 leukemia, 5.94% (active); in the experiment with MALME-3M melanoma, 71.3%. The growth with MDA-MB-231 breast is 57.8%; in the experiment on RXF 393 renal, -5.79% (active); in the experiment on SF-268 CNS, 62.9%; in the experiment on SF-295 CNS, 42.3%; in the experiment with SF-539 CNS, 73.9%; with UACC-257 melanoma, 58.6%. Further, the growth in the experiment on M14 melanoma is 58.7%.

Consider `N/C(=N\C(N)=N\c1nc2ccccc2s1)c1ccc2ccccc2c1`, for which the growth in the experiment on NCI-H23 lung is 53.2%; with NCI-H226 lung, 62.7%; with NCI-H322M lung, 96.8%; in the experiment on HOP-62 NSCLC, -28% (active); in the experiment on NCI-H460 lung it was 68.1%; with HOP-92 NSCLC it was 88.6%. Besides, the growth in the experiment on A549/ATCC NSCLC is 9.92% (active); in the experiment with 786-0 renal, 87.9%; in the experiment with COLO 205 colon, 109%; in the experiment with DU-145 prostate it was 69%; in the experiment on K-562 leukemia it was 69.3%; with MALME-3M melanoma, 91.3%. The growth in the experiment on MDA-MB-231 breast was 67.9%; with RXF 393 renal it was 91.8%; with SF-268 CNS it was 78.9%; in the experiment with SF-295 CNS it was 74.6%; with SF-539 CNS, 102%; with UACC-257 melanoma, 109%. Moreover, the growth in the experiment on M14 melanoma is 97.5%.

With `O=C(Nc1ccc(N=Cc2c(O)[nH]c3ccccc23)cc1)Nc1nccs1`, the growth with NCI-H23 lung was 37.8%; with NCI-H226 lung, 30%; in the experiment on NCI-H322M lung it was 52.8%; in the experiment with HOP-62 NSCLC, 37.3%; with NCI-H460 lung, 16.8%; in the experiment on HOP-92 NSCLC it was 49.8%. Also, the growth in the experiment on A549/ATCC NSCLC was 56.6%; in the experiment with 786-0 renal it was 52.9%; in the experiment with COLO 205 colon, 25.7%; with DU-145 prostate it was 40.5%; in the experiment on K-562 leukemia, 17.3%; in the experiment with MALME-3M melanoma, 46.9%. In addition, the growth in the experiment on MDA-MB-231 breast is 47.9%; with RXF 393 renal it was -20.5% (active); in the experiment with SF-268 CNS, 77.2%; in the experiment with SF-295 CNS, 70.6%; in the experiment with SF-539 CNS it was 33.6%; in the experiment with UACC-257 melanoma it was 71.6%. In the experiment with M14 melanoma, the growth is 18.5%.

On to `NS(=O)(=O)c1ccc(-n2cc(CN3CCCCC3)nn2)cc1`, for which the growth is 107% in the experiment with NCI-H23 lung; 98.6% with NCI-H226 lung; 107% with NCI-H322M lung; 106% in the experiment on HOP-62 NSCLC; 105% in the experiment on NCI-H460 lung; 96.6% in the experiment with HOP-92 NSCLC. In addition, the growth in the experiment on A549/ATCC NSCLC is 105%; with 786-0 renal, 109%; in the experiment with COLO 205 colon, 119%; with DU-145 prostate, 108%; with K-562 leukemia, 94.9%; in the experiment with MALME-3M melanoma it was 105%. For the same compound, the growth is 105% with MDA-MB-231 breast; 106% in the experiment with RXF 393 renal; 102% in the experiment on SF-268 CNS; 102% in the experiment on SF-295 CNS; 102% with SF-539 CNS; 101% in the experiment on UACC-257 melanoma.

For the compound `Oc1[nH]c2ccccc2c1Nn1c(N=N/C=c2/ccc3c(c2)C=NN=3)n[nH]c1=S`, the growth in the experiment with NCI-H23 lung is 89.6%; in the experiment with NCI-H226 lung, 93.9%; in the experiment with NCI-H322M lung, 107%; in the experiment with HOP-62 NSCLC, 75.6%; in the experiment with NCI-H460 lung, 110%; with HOP-92 NSCLC, 76.6%. Also, the growth with A549/ATCC NSCLC was 99.9%; with 786-0 renal, 96.7%; in the experiment with COLO 205 colon, 30.9%; in the experiment with DU-145 prostate it was 99.1%; in the experiment on K-562 leukemia it was 101%; in the experiment on MALME-3M melanoma, 109%. Also, the growth with MDA-MB-231 breast is 75.6%; in the experiment with RXF 393 renal, 85.4%; with SF-268 CNS it was 96.9%; with SF-295 CNS, 106%; in the experiment with SF-539 CNS it was 94%; in the experiment with UACC-257 melanoma, 110%. Further, the growth in the experiment on M14 melanoma is 106%.

As for `COc1cc(-c2nn(C(C)(C)C)cc2-c2ccnc(NCCCNS(=O)(=O)c3ccccc3)n2)ccc1Cl`, the growth is 74.4% in the experiment with NCI-H23 lung; 66% in the experiment on NCI-H226 lung; 87.2% in the experiment on NCI-H322M lung; 72.8% in the experiment on HOP-62 NSCLC; 71.1% with NCI-H460 lung; 71.9% in the experiment with HOP-92 NSCLC. The growth in the experiment on A549/ATCC NSCLC is 51.4%; in the experiment with 786-0 renal it was 77.7%; with COLO 205 colon, 101%; in the experiment with DU-145 prostate, 67.2%; with K-562 leukemia, 40.7%; in the experiment with MALME-3M melanoma it was 84%. Also, the growth was 49.3% in the experiment with MDA-MB-231 breast; -1.53% (active) in the experiment with RXF 393 renal; 58.2% in the experiment on SF-268 CNS; 83.1% in the experiment with SF-295 CNS; 83.7% with SF-539 CNS; 95.1% in the experiment with UACC-257 melanoma. Also, the growth with M14 melanoma was 96.1%.

On to `COC[C@]12CCC(C)(C)C[C@H]1C1=CC[C@@H]3[C@@]4(C)CCCNC(C)(C)[C@@H]4CC[C@@]3(C)[C@]1(C)CC2`, for which the growth in the experiment on NCI-H23 lung is -83.9% (active); with NCI-H226 lung, -61.5% (active); in the experiment with NCI-H322M lung, -50.5% (active); in the experiment on HOP-62 NSCLC, 46.6%; in the experiment with NCI-H460 lung, -69% (active); in the experiment on HOP-92 NSCLC, -3.83% (active). The growth with A549/ATCC NSCLC was 10.1%; with 786-0 renal it was -83.1% (active); in the experiment on COLO 205 colon, -59.6% (active); in the experiment with DU-145 prostate, -39.8% (active); with K-562 leukemia, -43.7% (active); in the experiment with MALME-3M melanoma, -68.5% (active). Further, the growth with MDA-MB-231 breast was -53.3% (active); in the experiment on RXF 393 renal, -93% (active); with SF-268 CNS, 33.7%; in the experiment on SF-295 CNS, -89% (active); with SF-539 CNS, -63.7% (active); with UACC-257 melanoma it was -18.5% (active). In addition, the growth in the experiment with M14 melanoma was -67.3% (active).

In the case of `C=C(C)[C@@H]1CC[C@]2(COC)CC[C@]3(C)[C@H](CC[C@@H]4[C@@]5(C)CCCNC(C)(C)[C@@H]5CC[C@]43C)[C@@H]12`, the growth was 59.6% in the experiment with NCI-H23 lung; 74.1% with NCI-H226 lung; 82.6% in the experiment with NCI-H322M lung; 71.1% in the experiment on HOP-62 NSCLC; -30% (active) with NCI-H460 lung; 74.9% with HOP-92 NSCLC. Moreover, the growth is 39% with A549/ATCC NSCLC; 31.4% in the experiment on 786-0 renal; -49.2% (active) with COLO 205 colon; 57.9% in the experiment on DU-145 prostate; -47.7% (active) in the experiment with K-562 leukemia; -4.67% (active) with MALME-3M melanoma. The growth with MDA-MB-231 breast is 62.8%; in the experiment on RXF 393 renal, -4.43% (active); in the experiment on SF-268 CNS, 78.9%; in the experiment with SF-295 CNS, 58.3%; in the experiment on SF-539 CNS, 51.7%; with UACC-257 melanoma, 13.3%.

`Nc1ccccc1NC(=O)c1ccc(NC(=O)C/C=C/c2cccnc2)cn1`: the growth in the experiment with NCI-H23 lung was 22.7%; in the experiment on NCI-H226 lung, 25.1%; in the experiment with NCI-H322M lung, 35.9%; with HOP-62 NSCLC, 27.1%; in the experiment with NCI-H460 lung, 31.6%; in the experiment with HOP-92 NSCLC, -7.8% (active). Moreover, the growth was 33.5% in the experiment with A549/ATCC NSCLC; 31.9% in the experiment with 786-0 renal; -21.9% (active) in the experiment with COLO 205 colon; 6.29% (active) in the experiment with DU-145 prostate; 15.7% with K-562 leukemia; 15.6% in the experiment with MALME-3M melanoma. Moreover, the growth in the experiment with MDA-MB-231 breast was 41.6%; in the experiment on RXF 393 renal it was -35.5% (active); with SF-268 CNS, 28.3%; in the experiment with SF-295 CNS, 21.8%; with SF-539 CNS it was 9.41% (active); in the experiment on UACC-257 melanoma it was 14.5%.
